TRHR PAM = TRH receptor (human) allosteric enhancement; TRHR cells, fluo-8 calcium fluorescence, EC20 TRH enhancement; hit rate 0.66% among 360,000; AID 493056; enhancement, % at 2 µM; P34981; in the data active means enhancement above about 30%
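Enhancer read-out: after compound pinning and an initial kinetic agonist-mode read, an EC20 of TRH (10 nM final) was injected and fluo-8 calcium signal (Ex 480/Em 530) followed at 1 s/cycle for 100 cycles in TRHR-expressing cells.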
TRHR agonist = TRH receptor (human) agonism | TRHR cells, calcium flux fluo-8, FDSS agonist mode | activation, % at 2 µM | P34981 | hit rate 0.18% among 360,000
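Steps: seed TRHR cells overnight; add fluo-8 no-wash Ca dye, RT 30 min–1.5 h; record 10 s baseline; pin-transfer compounds; monitor fluorescence 1 cycle/s for the agonist window. Calcium increases flag candidate agonists.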
D1 potentiator = potentiators of human D1 dopamine receptor; P21728; HEK293 TREx D1 cells, calcium flux, dopamine EC20 potentiation; potentiation, % at 10 µM; hit rate 0.036% among 360,000; AID 504651; in the data active means potentiation above about 30%
Target sequence (P21728 whole entry, looked up): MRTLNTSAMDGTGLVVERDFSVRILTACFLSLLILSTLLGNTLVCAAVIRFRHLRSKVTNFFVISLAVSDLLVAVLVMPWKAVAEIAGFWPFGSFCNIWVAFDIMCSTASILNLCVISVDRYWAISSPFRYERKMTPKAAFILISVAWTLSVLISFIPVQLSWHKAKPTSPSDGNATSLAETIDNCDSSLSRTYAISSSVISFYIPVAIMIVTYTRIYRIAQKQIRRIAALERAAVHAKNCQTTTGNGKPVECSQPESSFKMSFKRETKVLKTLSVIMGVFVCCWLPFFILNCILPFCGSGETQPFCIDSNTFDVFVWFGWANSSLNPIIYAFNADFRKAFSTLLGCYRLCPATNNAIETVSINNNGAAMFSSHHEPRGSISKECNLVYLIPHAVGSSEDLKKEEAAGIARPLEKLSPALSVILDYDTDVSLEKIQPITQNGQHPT
D1 antagonist = human D1 dopamine receptor antagonism | HEK293 TREx D1 cells, calcium flux, dopamine EC80; hits give low values | activity change, negative = inhibition, % at 10 µM | hit rate 3.2% among 360,000; in the data active means activity change below about -30%
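Tetracycline-induced HEK293 Trex D1 cells, force-coupled to calcium, dye-loaded; compounds added and read 180 s, then EC80 dopamine added and calcium flux tracked kinetically another 180 s.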
D1 ag = human D1 receptor agonism | P21728 | HEK293 T-REx D1 cells, calcium flux, agonist mode | activation, % at 2 µM | hit rate 1% among 360,000 | AID 504660
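Inducible HEK293 T-REx D1 cells, force-coupled to calcium signalling, were plated at 4000 cells/well with tetracycline and held overnight at 30 C. After no-wash calcium dye loading, compound-evoked calcium rise over 180 s flagged agonists.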
Numbers stand for hits; . = inactive; / = no result given; ! = not confirmed by another sample. This is a sample that favours compounds with a hit; in the whole collection about 4.7% have one here. Unless noted, no stated cut-off is given here; in the data, active means activation above about 30%; inactive means the rest.

SMILES	TRHR PAM	TRHR agonist	D1 potentiator	D1 antagonist	D1 ag
COc1ccc(-c2nc3scc(CCNS(=O)(=O)c4ccc5c(c4)OCCO5)n3n2)cc1	.	.	.	/	.
CCC(C)(C)c1ccc(OCCCC[n+]2cccc(C)c2C)c(C(C)(C)CC)c1	.	.	.	.	146
CCCC(=O)Nc1ccc2nc(SCC(=O)Nc3ccc(N4CCOCC4)c(Cl)c3)sc2c1	.	.	.	.	.
CC1CCCCN1S(=O)(=O)c1ccc(S(=O)(=O)N2CCCC2)cc1 (stereo not drawn)	.	.	.	.	.
O=C(c1ccccc1)c1ccc(Sc2ccc([N+](=O)[O-])cc2)cc1	.	.	.	-31.0	.
CC1CN(C)C(C)C/C1=N/Oc1ccccc1[N+](=O)[O-] (stereo not drawn)	.	.	.	.	.
COc1cccc(NC(=O)CSc2nnc3c(n2)[nH]c2ccc(C)cc23)c1	.	.	.	-84.5	.
O=S(=O)(c1ccc(-n2cnnn2)cc1)N1CCN(c2cccc(C(F)(F)F)c2)CC1	.	.	.	.	.
Cc1cc(C)cc(Nc2cc(C(=O)NC3CCC(C)CC3)c3ccccc3n2)c1 (stereo not drawn)	33	.	.	.	.
Cc1cccc2cc(CN(CCCN(C)C)C(=S)NCCc3ccccc3)c(=O)[nH]c12	.	.	.	.	31
Nc1nc(C2CC2)c(Sc2sc(N)nc2C2CC2)s1	.	.	.	-48.6	.
COc1ccc(C(=O)NC2CC2)cc1OC1CCN(Cc2cnn(C)c2C)CC1	.	.	.	.	.
Cc1nc2ccc(NC(=O)COc3ccccc3)cc2s1	.	.	.	.	.
CC(=O)Nc1ccc(NC(=O)C(C)OC(=O)c2c(C)nn(-c3ccccc3)c2Cl)cc1 (stereo not drawn)	.	.	/	.	.
CC(C)OC(=O)C(NC(=O)c1ccccc1)=C1CCCCC1	.	.	.	-38	.
CN(C)/C=C(\C#N)C(=O)N/N=C/c1ccccc1	.	.	.	-30.6	.
Fc1ccc(-n2c(=S)[nH]c3cccnc32)cc1	.	.	.	-33.1	.
COc1ccc(CCNC(=O)C2CCN(S(=O)(=O)c3ccc(OC)c(OC)c3)CC2)cc1OC	.	.	.	.	.
CSCC(C)N1CCC(Oc2cccc(C(=O)NCc3ccccn3)c2)CC1 (stereo not drawn)	.	.	.	-62.7	.
COc1ccc(-c2nnc(SCC(=O)Nc3ccc(C(C)=O)cc3)nc2-c2ccc(OC)cc2)cc1	.	.	.	-70.1	.
CCN(c1ccccc1)S(=O)(=O)c1nnc(NC(=O)c2cccs2)s1	.	.	.	-41	.
O=C(CCCCCn1c(=O)c2sccc2n(CC(=O)Nc2cccc(Cl)c2)c1=O)NCc1ccc2c(c1)OCO2	.	.	.	.	.
CC1CCCN(CC(O)COc2ccc(Cl)cc2)C1 (stereo not drawn)	.	.	.	.	.
COc1cc(NS(=O)(=O)c2ccc(-c3cc(C)no3)cc2)cc(OC)c1	.	.	.	.	.
COCCC(=O)N1CCCC(C(=O)c2ccc(C(F)(F)F)cc2)C1 (stereo not drawn)	.	.	.	.	.
SMILES	TRHR PAM	TRHR agonist	D1 potentiator	D1 antagonist	D1 ag
COc1ccc(C(OCC(O)CNCCc2ccc(S(N)(=O)=O)cc2)c2ccc(OC)cc2)cc1 (stereo not drawn)	.	.	.	.	.
CCOc1ccccc1N1CCN(Cc2ccc(Br)s2)CC1	.	.	.	.	.
CCC(Nc1ccc(-c2nc(-c3ccco3)no2)cc1[N+](=O)[O-])c1ccccc1 (stereo not drawn)	.	.	.	.	.
O=[N+]([O-])c1cc(S(=O)(=O)N2CCOCC2)ccc1N1CCCC1	.	.	.	-31	.
Cc1ccc(CN2CCCn3nc(C(=O)NC(C)C)cc3C2=O)cc1	.	.	.	.	.
Clc1ccc(CNC2CCCC2)c(Cl)c1	.	.	.	.	.
COc1cccc(-c2nc3ccc(O)cc3c(=O)o2)c1	36	.	.	.	.
Cc1ccc(C(=O)c2oc3ccccc3c2NC(=O)c2nc(S(C)(=O)=O)ncc2Cl)cc1F	.	.	.	.	.
CC(=O)Nc1cccc(NC(=O)CCn2c(=O)sc3ccccc32)c1	.	.	.	-90.2	.
CCc1ccccc1Nc1cc(C(=O)NC(C)c2ccccc2)c2ccccc2n1 (stereo not drawn)	.	.	.	.	.
N#Cc1ccc(OCC(=O)OCC(=O)NCCC2=CCCCC2)cc1	.	.	.	.	.
S=c1[nH]nc(COc2ccccc2)n1/N=C/c1ccccc1Br	.	.	.	.	.
CNC(=O)N(O)C1N(/N=C/c2ccc(N(C)C)cc2)C(=S)SC1(C)C (stereo not drawn)	.	.	.	.	.
NC(=O)c1ccc(N2CCN(c3ccccc3F)CC2)c([N+](=O)[O-])c1	.	.	.	.	.
N#C/C(=C\c1ccc(N2CCOCC2)c([N+](=O)[O-])c1)c1nc2ccccc2[nH]1	.	.	.	.	.
Cc1nc2ccc(NC(=O)c3sccc3C)cc2s1	.	.	.	-39	.
O=S(=O)(Nc1nc2ccccc2nc1Nc1ccc2c(c1)OCO2)c1ccccc1	.	.	.	.	.
Cc1ccc(NC(=O)Cc2ccc3c(c2)CCCC3)cc1C	.	.	.	-31	.
COc1cc(-c2noc(-c3cc(C(C)C)[nH]n3)n2)cc(OC)c1OC	.	.	.	.	.
Cc1ccc(CC(=O)Nc2ccc(F)c([N+](=O)[O-])c2)cc1C	.	.	.	-35	.
CC(=O)Nc1ccc(S(=O)(=O)Nc2ccccc2N2CCOCC2)cc1	34	.	.	.	.
CCOc1ccc(OCC(=O)NCCS(=O)(=O)N2CCN(c3ccccc3F)CC2)cc1	.	.	.	.	.
COc1ccc(/C=C(\NC(=O)c2ccccc2)C(=O)NCc2ccco2)cc1	.	.	.	-30.7	.
O=C1OC(c2ccc(Cl)cc2)=C/C1=C/c1cccnc1	.	.	.	.	.
O=S(=O)(c1ccc(S(=O)(=O)N2CCCC2)cc1)N1CCCCCC1	.	.	.	-39	.
SMILES	TRHR PAM	TRHR agonist	D1 potentiator	D1 antagonist	D1 ag
CCOC(=O)c1c(-c2ccccc2)csc1NC(=O)c1nc(S(=O)(=O)CC)ncc1Cl	.	.	.	-47	.
Cc1ccccc1OCc1nnc(SCC(=O)O)n1-c1ccccc1	.	.	.	.	.
NC(=O)COC(=O)CN1C(=O)C2CCCCC2C1=O (stereo not drawn)	.	.	.	.	.
COc1ccc(-n2ccn(CC(=O)Nc3ccccc3C(F)(F)F)c(=O)c2=O)cc1OC	.	.	.	.	.
COc1cccc(CNC(=O)c2cccc(N3CCCS3(=O)=O)c2)c1	.	.	.	.	.
N#Cc1ccc(NC(=O)COC(=O)CSc2nnc(-c3ccc(Cl)cc3)o2)cc1	.	.	.	-37.4	.
CCOC(=O)N1CCN(c2cc(C)c(C(C)=O)cc2F)CC1	.	.	.	-42	.
CN(C)c1nc(N)nc(CSc2nnnn2-c2ccc(F)cc2)n1	38	.	.	.	.

Compound activity as filed in PubChem BioAssay.
